# According to the supplement of paper PMC8728848:
# About 410 targets per protein were measured; listed, in parts, are those with the strongest signals and a random draw of the rest.
# Assays:
# Assay in all cases: glycan array binding signal (z-score within array); higher = stronger binding
# Conditions in all cases: glycan notation: IUPAC condensed, linker removed
# [1] = target: Fuc(a1-2)Gal(b1-3)GlcNAc(b1-3)Gal(b1-4)Glc
# Procedure, shortened: (§1)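 The Consortium for Functional Glycomics database supplied 3228 glycan arrays, of which those lacking an available protein sequence were dropped. The binding signal, a within-array Z-score, was averaged across arrays of the same protein sequence and across linkers. Negative scores can be read as non-binding.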
# [2] = target: Fuc(a1-2)Gal(b1-3)GlcNAc6S
# Procedure, shortened: as §1
# [3] = target: Fuc(a1-2)Gal(b1-3)[Fuc(a1-4)]GlcNAc
# Procedure, shortened: as §1
# [4] = target: Fuc(a1-2)Gal(b1-4)Fuc(a1-3)]GlcNAc(b1-2)Man(a1-3)[Fuc(a1-2)Gal(b1-4)[Fuc(a1-3)]GlcNAc(b1-2)Man(a1-6)]Man(b1-4)GlcNAc(b1-4)GlcNAc
# Procedure, shortened: as §1
# [5] = target: Fuc(a1-2)Gal(b1-4)GlcNAc(b1-3)[Fuc(a1-2)Gal(b1-4)GlcNAc(b1-6)]GalNAc
# Procedure, shortened: as §1
# [6] = target: Fuc(a1-2)Gal(b1-4)[Fuc(a1-3)]GlcNAc(b1-3)Gal(b1-4)[Fuc(a1-3)]GlcNAc
# Procedure, shortened: as §1
# [7] = target: Fuc(a1-2)[Gal(a1-3)]Gal(b1-4)GlcNAc(b1-2)Man(a1-3)[Fuc(a1-2)[Gal(a1-3)]Gal(b1-4)GlcNAc(b1-2)Man(a1-6)]Man(b1-4)GlcNAc(b1-4)[Fuc(a1-6)]GlcNAc
# Procedure, shortened: as §1
# [8] = target: Fuc(a1-3)[Gal(b1-4)]GlcNAc(b1-3)Gal(b1-4)[Fuc(a1-3)]GlcNAc(b1-3)Gal(b1-4)[Fuc(a1-3)]GlcNAc
# Procedure, shortened: as §1
# [9] = target: Fuc(a1-3)[Gal(b1-4)]GlcNAc(b1-3)GalNAc
# Procedure, shortened: as §1
# [10] = target: Gal(a1-3)Gal(b1-3)GlcNAc(b1-2)Man(a1-3)[Gal(a1-3)Gal(b1-3)GlcNAc(b1-2)Man(a1-6)]Man(b1-4)GlcNAc(b1-4)GlcNAc
# Procedure, shortened: as §1
# [11] = target: Gal(a1-3)Gal(b1-3)GlcNAc(b1-3)GalNAc
# Procedure, shortened: as §1
# [12] = target: Gal(a1-3)Gal(b1-4)GlcNAc(b1-3)GalNAc
# Procedure, shortened: as §1
# [13] = target: Gal(a1-3)Gal(b1-4)[Fuc(a1-3)]GlcNAc(b1-2)Man(a1-3)[Gal(a1-3)Gal(b1-4)[Fuc(a1-3)]GlcNAc(b1-2)Man(a1-6)]Man(b1-4)GlcNAc(b1-4)GlcNAc
# Procedure, shortened: as §1
# [14] = target: Gal(a1-4)Gal(b1-4)GlcNAc(b1-3)Gal(b1-4)Glc
# Procedure, shortened: as §1
# [15] = target: Gal(a1-4)GlcNAc
# Procedure, shortened: as §1
# [16] = target: Gal(b1-2)Gal
# Procedure, shortened: as §1
# [17] = target: Gal(b1-3)GlcNAc(b1-2)Man(a1-3)[Gal(b1-3)GlcNAc(b1-2)Man(a1-6)]Man(b1-4)GlcNAc(b1-4)GlcNAc
# Procedure, shortened: as §1
# [18] = target: Gal(b1-3)GlcNAc(b1-3)Gal(b1-4)GlcNAc(b1-3)Gal(b1-4)GlcNAc(b1-2)[Gal(b1-3)GlcNAc(b1-3)Gal(b1-4)GlcNAc(b1-3)Gal(b1-4)GlcNAc(b1-6)]Man(a1-6)[Gal(b1-3)GlcNAc(b1-3)Gal(b1-4)GlcNAc(b1-3)Gal(b1-4)GlcNAc(b1-2)Man(a1-3)]Man(b1-4)GlcNAc(b1-4)[Fuc(a1-6)]GlcNAc
# Procedure, shortened: as §1
# [19] = target: Gal(b1-3)GlcNAc6S
# Procedure, shortened: as §1
# [20] = target: Gal(b1-3)[Fuc(a1-4)]GlcNAc(b1-6)GalNAc
# Procedure, shortened: as §1
# [21] = target: Gal(b1-4)GlcNAc(b1-2)Man(a1-3)[GlcNAc(b1-4)][Gal(b1-4)GlcNAc(b1-2)Man(a1-6)]Man(b1-4)GlcNAc(b1-4)GlcNAc
# Procedure, shortened: as §1
# [22] = target: Gal(b1-4)GlcNAc(b1-2)[Gal(b1-4)GlcNAc(b1-4)]Man(a1-3)[GlcNAc(b1-4)][Gal(b1-4)GlcNAc(b1-2)Man(a1-6)]Man(b1-4)GlcNAc(b1-4)GlcNAc
# Procedure, shortened: as §1
# [23] = target: Gal(b1-4)GlcNAc(b1-2)[Gal(b1-4)GlcNAc(b1-6)]Man(a1-6)[GlcNAc(b1-4)][Gal(b1-4)GlcNAc(b1-2)Man(a1-3)]Man(b1-4)GlcNAc(b1-4)GlcNAc
# Procedure, shortened: as §1
# [24] = target: Gal(b1-4)GlcNAc(b1-3)Gal(b1-4)GlcNAc
# Procedure, shortened: as §1
# [25] = target: Gal(b1-4)GlcNAc(b1-3)Gal(b1-4)GlcNAc(b1-3)Gal(b1-4)GlcNAc(b1-3)Gal(b1-4)GlcNAc(b1-2)Man(a1-3)[Gal(b1-4)GlcNAc(b1-3)Gal(b1-4)GlcNAc(b1-3)Gal(b1-4)GlcNAc(b1-3)Gal(b1-4)GlcNAc(b1-2)Man(a1-6)]Man(b1-4)GlcNAc(b1-4)[Fuc(a1-6)]GlcNAc
# Procedure, shortened: as §1
# [26] = target: Gal(b1-4)GlcNAc(b1-3)Gal(b1-4)GlcNAc(b1-3)Gal(b1-4)GlcNAc(b1-3)Gal(b1-4)GlcNAc(b1-3)Gal(b1-4)GlcNAc(b1-3)Gal(b1-4)GlcNAc(b1-2)Man(a1-3)[Gal(b1-4)GlcNAc(b1-3)Gal(b1-4)GlcNAc(b1-3)Gal(b1-4)GlcNAc(b1-3)Gal(b1-4)GlcNAc(b1-3)Gal(b1-4)GlcNAc(b1-3)Gal(b1-4)GlcNAc(b1-2)Man(a1-6)]Man(b1-4)GlcNAc(b1-4)GlcNAc
# Procedure, shortened: as §1
# [27] = target: Gal(b1-4)GlcNAc(b1-3)Gal(b1-4)GlcNAc(b1-6)[Gal(b1-3)]GalNAc
# Procedure, shortened: as §1
# [28] = target: Gal3S(b1-4)[Fuc(a1-3)]Glc6S
# Procedure, shortened: as §1
# [29] = target: Gal6P(b1-4)GlcNAc
# Procedure, shortened: as §1
# [30] = target: GalNAc(a1-3)GalNAc
# Procedure, shortened: as §1
binder,measurement,setting,value
"AntigenI/IIA3VP1 (Streptococcus mutans), C9E3B4 (protein) AANEADYQAKLTAYQTELARVQKANADAKAAYEAAVAANNAANAALTAENTAIKKRNADAKADYEAKLAKYQADLAKYQKDLADYPVKLKAYEDEQASIKAALAELEKHKNEDGNLTEPSAQNLVYDLEPNANLSLTTDGKFLKASAVDDAFSKSTSKAKYDQKILQLDDLDITNLEQSNDVASSMELYGNFGDKAGWSTTVSNNSQVKWGSVLLERGQSATATYTNLQNSYYNGKKISKIVYKYTVDPKSKFQGQKVWLGIFTDPTLGVFASAYTGQVEKNTSIFIKNEFTFYDEDGKPINFDNALLSVASLNREHNSIEMAKDYSGKFVKISGSSIGEKNGMIYATDTLNFKQGEGGSRWTMYKNSQAGSGWDSSDAPNSWYGAGAIKMSGPNNYVTVGATSATNVMPVSDMPVVPGKDNTDGKKPNIWYSLNGKIRAVNVPKVTKEKPTPPVKPTAPTKPTYETEKPLKPAPVAPNYEKEPTPPTRLEHHHHHH",glycan array binding signal (z-score),[1],-1.26
same,glycan array binding signal (z-score),[2],0.457
same,glycan array binding signal (z-score),[3],0.481
same,glycan array binding signal (z-score),[4],4.68
same,glycan array binding signal (z-score),[5],0.339
same,glycan array binding signal (z-score),[6],0.17
same,glycan array binding signal (z-score),[7],3.1
same,glycan array binding signal (z-score),[8],-0.372
same,glycan array binding signal (z-score),[9],2.64
same,glycan array binding signal (z-score),[10],3.47
same,glycan array binding signal (z-score),[11],2.79
same,glycan array binding signal (z-score),[12],-1.15
same,glycan array binding signal (z-score),[13],0.993
same,glycan array binding signal (z-score),[14],-0.067
same,glycan array binding signal (z-score),[15],-0.879
same,glycan array binding signal (z-score),[16],-0.551
same,glycan array binding signal (z-score),[17],0.099
same,glycan array binding signal (z-score),[18],5.61
same,glycan array binding signal (z-score),[19],0.094
same,glycan array binding signal (z-score),[20],3.1
same,glycan array binding signal (z-score),[21],-0.555
same,glycan array binding signal (z-score),[22],-0.31
same,glycan array binding signal (z-score),[23],-0.581
same,glycan array binding signal (z-score),[24],-0.087
same,glycan array binding signal (z-score),[25],3.27
same,glycan array binding signal (z-score),[26],3.91
same,glycan array binding signal (z-score),[27],-0.398
same,glycan array binding signal (z-score),[28],3.68
same,glycan array binding signal (z-score),[29],-1.28
same,glycan array binding signal (z-score),[30],0.327
